Laboratory results: PubChem BioAssay (NCATS)
Inconclusive results are not listed. Calls of active or inactive are those of the source. Unless noted, calls come from the whole dose curve.

Columns and labels:
[1] = qHTS assay for small molecule agonists of retinoid X receptor alpha signaling (AID 588544); details: HEK293T RXRa-UAS-bla, beta-lactamase reporter, 18 h; 530 nm emission;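 for activation: 0% = DMSO basal wells and 100% = reference agonist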
[2] = target: Retinoic acid receptor RXR-alpha (Homo sapiens) (UniProt P19793); assay: as above; details: HEK293T RXRa-UAS-bla, beta-lactamase reporter, 18 h; series mostly up to 76.7 µM
Chain of Retinoic acid receptor RXR-alpha (Homo sapiens) (P19793 whole entry, looked up): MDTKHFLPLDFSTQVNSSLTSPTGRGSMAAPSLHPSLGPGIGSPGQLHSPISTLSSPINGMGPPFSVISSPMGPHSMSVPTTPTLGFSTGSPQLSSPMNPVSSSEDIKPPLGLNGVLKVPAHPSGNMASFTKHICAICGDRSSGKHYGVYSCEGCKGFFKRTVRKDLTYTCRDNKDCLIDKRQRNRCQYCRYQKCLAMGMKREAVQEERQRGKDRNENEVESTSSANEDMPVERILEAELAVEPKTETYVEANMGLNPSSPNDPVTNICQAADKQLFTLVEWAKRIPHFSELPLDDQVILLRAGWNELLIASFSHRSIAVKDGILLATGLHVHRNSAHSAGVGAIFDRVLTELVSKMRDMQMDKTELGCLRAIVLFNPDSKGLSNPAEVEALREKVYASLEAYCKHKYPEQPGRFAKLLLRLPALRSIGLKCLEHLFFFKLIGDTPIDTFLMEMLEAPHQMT

[3] = target: Thyroid hormone receptor beta (Homo sapiens) (UniProt P10828); assay: qHTS assay for small molecule agonists of thyroid hormone receptor beta signaling (AID 588545); details: TR-UAS-bla GripTite HEK 293, beta-lactamase ratio, agonist mode, 18 h, percent of T3 response, DMSO as zero; series mostly up to 76.7 µM;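 note: 0% = DMSO only and 100% = 10 nM T3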
Chain of Thyroid hormone receptor beta (Homo sapiens) (P10828 whole entry, looked up): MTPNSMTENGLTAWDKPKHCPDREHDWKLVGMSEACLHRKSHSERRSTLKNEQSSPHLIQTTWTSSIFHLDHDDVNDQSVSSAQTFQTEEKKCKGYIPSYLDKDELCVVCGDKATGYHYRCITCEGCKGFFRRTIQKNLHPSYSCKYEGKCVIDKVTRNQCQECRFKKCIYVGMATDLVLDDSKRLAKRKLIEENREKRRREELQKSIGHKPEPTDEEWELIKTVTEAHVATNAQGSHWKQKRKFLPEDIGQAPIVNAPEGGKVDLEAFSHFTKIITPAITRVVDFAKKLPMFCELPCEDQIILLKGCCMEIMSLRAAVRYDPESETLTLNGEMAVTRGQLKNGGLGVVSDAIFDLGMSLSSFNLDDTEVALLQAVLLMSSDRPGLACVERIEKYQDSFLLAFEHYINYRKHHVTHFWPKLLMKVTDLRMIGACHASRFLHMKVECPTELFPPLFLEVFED
Outline: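 Efficacy and EC50 values derive from Hill fits of qHTS titration data, normalized to 10 nM T3 and DMSO-only wells. HEK 293 reporter cells were stimulated for 18 hrs at 37 C, with beta-lactamase activity measured by CCF4 fluorescence.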

[4] = qHTS assay for small molecule antagonists of retinoid X receptor alpha signaling (AID 588546; active = well fitted inhibition curve with a large enough effect in the signal ratio, with a control signal flat, not every such curve was filed as active; the % refers to the signal ratio;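 note: cells stimulated with 9-cis-retinoic acid as agonist; % is set by controls: 0 for no effect and ±100 for the full control effect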); details: HEK293T RXRa-UAS-bla, beta-lactamase ratio, antagonist mode; measured here: W530 green channel, cytotoxicity proxy
Outline: (§1)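 Beta-lactamase reporter inhibition, read as CCF4 fluorescence ratio (ex 405, em 460/530 nm) after 2 h at RT. HEK293T UAS-bla cells, 2500/well, were stimulated with 9-cis-RA at 500 or 100 nM final alongside test compound for 18 h at 37 C.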

[5] = target: Retinoic acid receptor RXR-alpha (Homo sapiens) (UniProt P19793); assay: as above; details: HEK293T RXRa-UAS-bla, beta-lactamase ratio, antagonist mode
Outline: as §1

[6] = target: Thyroid hormone receptor beta (Homo sapiens) (UniProt P10828); assay: qHTS assay for small molecule antagonists of thyroid hormone receptor beta signaling (AID 588547; active = well fitted inhibition curve with a large enough effect in the signal ratio, with a control signal flat, not every such curve was filed as active; the % refers to the signal ratio;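 note: cells stimulated with 0.4 nM T3 agonist during compound exposure; % is set by controls: 0 for no effect and ±100 for the full control effect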); details: TR-UAS-bla HEK293, beta-lactamase ratio, antagonist mode, 18 h
Outline: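 TR-UAS-bla GripTite HEK293 cells in 2% charcoal/dextran FBS medium were preincubated 4 h at 37 C, given compound (0.59 nM to 92 uM) plus 0.4 nM T3 (final) for 18 h, then CCF4 for 2 h at RT; Hill fit gave IC50.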

[7] = target: Voltage-gated inwardly rectifying potassium channel KCNH2 (Homo sapiens) (UniProt Q12809); assay: qHTS Assay for Small Molecule Inhibitors of the Human hERG Channel Activity (AID 588834; active = well fitted inhibition curve with a large enough effect;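 note: top concentration of the series differs between compounds; % is set by controls: 0 for no effect and ±100 for the full control effect; lower thallium flux fluorescence means stronger hERG block; nearly all actives have a fitted effect of over 50% in size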); details: U2OS BacMam hERG, FluxOR thallium flux fluorescence; series mostly up to 92.2 µM
Chain of Voltage-gated inwardly rectifying potassium channel KCNH2 (Homo sapiens) (Q12809 whole entry, looked up): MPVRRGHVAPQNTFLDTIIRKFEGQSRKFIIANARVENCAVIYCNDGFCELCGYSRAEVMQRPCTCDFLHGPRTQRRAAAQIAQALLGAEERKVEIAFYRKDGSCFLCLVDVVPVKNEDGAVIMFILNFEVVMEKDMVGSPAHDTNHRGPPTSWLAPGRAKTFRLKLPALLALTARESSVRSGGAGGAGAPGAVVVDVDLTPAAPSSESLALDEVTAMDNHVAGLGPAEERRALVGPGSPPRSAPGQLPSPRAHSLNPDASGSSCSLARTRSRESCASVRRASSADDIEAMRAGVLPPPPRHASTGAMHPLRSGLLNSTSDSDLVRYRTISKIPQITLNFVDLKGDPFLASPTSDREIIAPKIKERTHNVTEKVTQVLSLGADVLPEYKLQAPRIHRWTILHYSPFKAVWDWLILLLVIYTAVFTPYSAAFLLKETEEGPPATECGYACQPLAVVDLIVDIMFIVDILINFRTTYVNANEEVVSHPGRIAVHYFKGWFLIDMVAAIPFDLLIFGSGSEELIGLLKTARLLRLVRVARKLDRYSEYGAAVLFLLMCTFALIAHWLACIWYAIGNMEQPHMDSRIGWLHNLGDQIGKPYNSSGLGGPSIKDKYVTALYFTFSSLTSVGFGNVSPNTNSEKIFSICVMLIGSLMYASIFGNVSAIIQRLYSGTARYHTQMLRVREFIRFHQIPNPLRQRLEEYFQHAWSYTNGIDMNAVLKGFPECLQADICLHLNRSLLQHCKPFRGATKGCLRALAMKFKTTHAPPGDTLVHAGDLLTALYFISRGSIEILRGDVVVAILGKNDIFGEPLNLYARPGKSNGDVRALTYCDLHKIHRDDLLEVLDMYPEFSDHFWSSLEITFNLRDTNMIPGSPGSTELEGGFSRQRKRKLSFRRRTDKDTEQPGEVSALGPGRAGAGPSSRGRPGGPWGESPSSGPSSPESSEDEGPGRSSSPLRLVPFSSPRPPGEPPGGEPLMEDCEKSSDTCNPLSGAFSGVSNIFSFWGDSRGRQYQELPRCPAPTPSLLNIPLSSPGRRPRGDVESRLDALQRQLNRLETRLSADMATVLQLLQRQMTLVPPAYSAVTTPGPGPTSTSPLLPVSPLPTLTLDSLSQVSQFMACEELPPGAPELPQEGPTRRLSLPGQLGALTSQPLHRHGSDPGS
Outline: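 Concentration-response qHTS measuring drop in thallium-sensitive dye signal. U2OS cells carrying BacMam hERG; compound exposure ~10 min, then stimulation buffer and 2 min read at 1 sec intervals.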

[8] = qHTS assay for small molecule activators of the p53 signaling pathway (AID 651743; active = well fitted activation curve with a large enough effect in the signal ratio, not every such curve was filed as active; the % refers to the signal ratio; note: % of control where 0% means no effect); details: HCT-116 p53RE-bla, beta-lactamase FRET ratio, 16 h; stronger effect = higher value
Outline: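 Cell-based beta-lactamase reporter (p53 response elements, HCT-116 background). After a 5-hour preincubation, cells received compound for 16 hours at 37 C; substrate development ran 2 hours at room temperature.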

[9] = qHTS assay for small molecule activators of the nuclear factor-kappa B (NF-kB) signaling pathway (AID 651749; active = well fitted activation curve with a large enough effect in the signal ratio; the % refers to the signal ratio; note: % of control where 0% means no effect); details: NF-kB-bla ME-180 cells, beta-lactamase FRET ratio, 16 h; stronger effect = higher value
Outline: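 Screening used 2,000 ME-180 reporter cells per well exposed to pinned compound (23 nL) or DMSO; after 16 hr at 37C, beta-lactamase expression under NF-kB control was assessed through FRET.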

## CC(=O)Nc1cccc(N)c1
[1]
  max response: -8.93%
[2]
  outcome: inactive
[3]
  outcome: inactive
[4]
  max response: -0.371%
[5]
  max response: 6.6% (inactive)
[6]
  activity change % (negative = inhibition): -3.78% (inactive)
[7]
  Potency: inactive
[8]
  activation: 1.81% (inactive)
[9]
  activation: 0.511% (inactive)

## Nc1cccc2c(=O)[nH][nH]c(=O)c12
[1]
  max response: -4.82%
[2]
  outcome: inactive
[3]
  outcome: inactive
[4]
  max response: -2.09%
[5]
  max response: 12.7% (inactive)
[6]
  activity change % (negative = inhibition): -3.76% (inactive)
[7]
  Potency: inactive
[8]
  activation: -2.14% (inactive)
[9]
  activation: 0.176% (inactive)

## Cc1c(C(=O)O)cccc1[N+](=O)[O-]
[1]
  max response: -9.97%
[2]
  outcome: inactive
[3]
  outcome: inactive
[4]
  max response: -4.5%
[5]
  max response: -1.44% (inactive)
[6]
  activity change % (negative = inhibition): 12.8% (inactive)
[7]
  Potency: inactive
[8]
  activation: 1.1% (inactive)
[9]
  activation: 0.0023% (inactive)

## Nc1ccc([N+](=O)[O-])c(N)c1
[1]
  max response: -12.6%
[2]
  outcome: inactive
[3]
  outcome: inactive
[4]
  max response: -1.48%
[5]
  max response: -8.62% (inactive)
[6]
  activity change % (negative = inhibition): -0.546% (inactive)
[7]
  Potency: inactive
[8]
  activation: -5.74% (inactive)
[9]
  activation: 0.47% (inactive)

## O=[N+]([O-])c1cc(C(F)(F)F)ccc1Cl
[1]
  max response: -4.02%
[2]
  outcome: inactive
[3]
  outcome: inactive
[4]
  max response: -1.67%
[5]
  max response: -6.84% (inactive)
[6]
  activity change % (negative = inhibition): -5.36% (inactive)
[7]
  Potency: inactive
[8]
  activation: -0.0124% (inactive)

## Nc1ccc(Cl)cc1[N+](=O)[O-]
[1]
  max response: -5.09%
[2]
  outcome: inactive
[3]
  outcome: inactive
[4]
  max response: -5.59%
[5]
  max response: -5.85% (inactive)
[6]
  activity change % (negative = inhibition): 1.54% (inactive)
[7]
  Potency: inactive
[8]
  activation: -3.6% (inactive)
[9]
  activation: -1.3% (inactive)

## Cc1ccc(CO)cc1
[1]
  max response: -4.09%
[2]
  outcome: inactive
[3]
  outcome: inactive
[4]
  max response: -4.56%
[5]
  max response: 0.12% (inactive)
[6]
  activity change % (negative = inhibition): 14.7% (inactive)
[7]
  Potency: inactive
[8]
  activation: -4.79% (inactive)
[9]
  activation: -1.4% (inactive)

## Cc1ccc(Cl)cc1N
[1]
  max response: 3.01%
[2]
  outcome: inactive
[3]
  outcome: inactive
[4]
  max response: -7.87%
[5]
  max response: 0.248% (inactive)
[6]
  activity change % (negative = inhibition): -4.43% (inactive)
[7]
  Potency: inactive
[8]
  activation: 0.545% (inactive)
[9]
  activation: 0.369% (inactive)

## CCCCCCCCN
[1]
  max response: -7.59%
[2]
  outcome: inactive
[3]
  outcome: inactive
[4]
  max response: 2.38%
[5]
  max response: 13.9% (inactive)
[6]
  activity change % (negative = inhibition): 5.95% (inactive)
[7]
  Potency: inactive
[8]
  activation: -1.65% (inactive)
[9]
  activation: -1.11% (inactive)

## O=[N+]([O-])c1ccccc1CCO
[1]
  max response: 4.35%
[2]
  outcome: inactive
[3]
  outcome: inactive
[4]
  max response: -5.47%
[5]
  max response: -8.97% (inactive)
[6]
  activity change % (negative = inhibition): 2.13% (inactive)
[7]
  Potency: inactive
[8]
  activation: -1.31% (inactive)
[9]
  activation: -0.881% (inactive)

## CCCCC(=O)N(C)C
[1]
  max response: -11.8%
[2]
  outcome: inactive
[3]
  outcome: inactive
[4]
  max response: -2.95%
[5]
  max response: 11.5% (inactive)
[6]
  activity change % (negative = inhibition): 6.71% (inactive)
[7]
  Potency: inactive
[8]
  activation: -1.85% (inactive)
[9]
  activation: -0.0165% (inactive)

## ON=C1CCCCC1
[1]
  max response: -11.2%
[2]
  outcome: inactive
[3]
  outcome: inactive
[4]
  max response: 5.82%
[5]
  max response: 4.41% (inactive)
[6]
  activity change % (negative = inhibition): 8.44% (inactive)
[7]
  Potency: inactive
[8]
  activation: -1.24% (inactive)
[9]
  activation: -0.0489% (inactive)

## BrC(Br)C(Br)Br
[1]
  max response: -10.8%
[2]
  outcome: inactive
[3]
  outcome: inactive
[4]
  max response: -6.63%
[5]
  max response: -0.43% (inactive)
[6]
  activity change % (negative = inhibition): 0.66% (inactive)
[7]
  Potency: inactive
[8]
  activation: -2.69% (inactive)
[9]
  activation: 2.53% (inactive)

## N#CC1(O)CCCCC1
[1]
  max response: 4.69%
[2]
  outcome: inactive
[3]
  outcome: inactive
[4]
  max response: -4.06%
[5]
  max response: 2.71% (inactive)
[6]
  activity change % (negative = inhibition): -16% (inactive)
[7]
  Potency: inactive
[8]
  activation: 0.526% (inactive)
[9]
  activation: -2.59% (inactive)

## Nc1ccccc1S(=O)(=O)O
[1]
  max response: 0.0246%
[2]
  outcome: inactive
[3]
  outcome: inactive
[4]
  max response: -2.85%
[5]
  max response: 1.63% (inactive)
[6]
  activity change % (negative = inhibition): 5.88% (inactive)
[7]
  Potency: inactive
[8]
  activation: -0.779% (inactive)
[9]
  activation: -0.0968% (inactive)

## CCCCC(CC)CNCC(CC)CCCC (stereo not drawn)
[1]
  max response: 2.31%
[2]
  outcome: inactive
[3]
  outcome: inactive
[4]
  max response: 0.349%
[5]
  max response: 10% (inactive)
[6]
  activity change % (negative = inhibition): 4.7% (inactive)
[9]
  activation: -0.684% (inactive)

## Cc1cc(C)c(N)cc1C
[1]
  max response: -11.9%
[2]
  outcome: inactive
[3]
  outcome: inactive
[4]
  max response: 3.08%
[5]
  max response: 16.4% (inactive)
[6]
  activity change % (negative = inhibition): -8.09% (inactive)
[7]
  Potency: inactive
[9]
  activation: -0.054% (inactive)

## C=CC(=O)NC(C)C
[1]
  max response: -3.51%
[2]
  outcome: inactive
[3]
  outcome: inactive
[4]
  max response: 5.01%
[5]
  max response: 0.568% (inactive)
[6]
  activity change % (negative = inhibition): -0.537% (inactive)
[7]
  Potency: inactive
[8]
  activation: -0.785% (inactive)
[9]
  activation: 0.588% (inactive)

## Cc1ccccc1C(N)=O
[1]
  max response: -6.32%
[2]
  outcome: inactive
[3]
  outcome: inactive
[4]
  max response: 9.22%
[5]
  max response: 7.98% (inactive)
[6]
  activity change % (negative = inhibition): -3.78% (inactive)
[8]
  activation: 1.09% (inactive)
[9]
  activation: 1.42% (inactive)

## CCC1CO1 (stereo not drawn)
[1]
  max response: -15.4%
[2]
  outcome: inactive
[3]
  outcome: inactive
[4]
  max response: -10.7%
[5]
  max response: -1.32% (inactive)
[6]
  activity change % (negative = inhibition): -15.4% (inactive)
[7]
  Potency: inactive
[8]
  activation: -2.66% (inactive)
[9]
  activation: -0.443% (inactive)

## Cc1cccc(C)c1O
[1]
  max response: -16.7%
[2]
  outcome: inactive
[3]
  outcome: inactive
[4]
  max response: 3.79%
[5]
  max response: -1.13% (inactive)
[6]
  activity change % (negative = inhibition): -9.8% (inactive)
[7]
  Potency: inactive
[8]
  activation: -0.5% (inactive)
[9]
  activation: -0.357% (inactive)

## CCOc1cccc(N)c1
[1]
  max response: -8.66%
[2]
  outcome: inactive
[3]
  outcome: inactive
[4]
  max response: 5.53%
[5]
  max response: -4.73% (inactive)
[6]
  activity change % (negative = inhibition): -0.0909% (inactive)
[7]
  Potency: inactive
[8]
  activation: 0.42% (inactive)
[9]
  activation: -0.866% (inactive)
